Measured values reported in PubChem BioAssay AID1159580 (chemical genetic matrix, 2015).
Screen size: about 5,500 compounds; about 2,000 (36%) were called active. Inconclusive results (about 18%) are left out. Cut-off read from the data, not from the text of the source: active = normalized growth mostly below about 0.91 (no sharp cut-off); inconclusive = no clear call, values can overlap the other calls; inactive = mostly above about 0.92. This is one part of the list.

Test: chemical genetic growth profiling, strain panel (AID 1159580);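 note: tested at 20 µM; growth read once vehicle control cultures reached saturation at 30 °C; 1 = growth at the plate median or of vehicle wells; lower values mean less growth of the strain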
Details: growth OD
[1] = S. cerevisiae deletion strains, locus YAL013W, strain DEP1, stronger effect = lower value
[2] = S. cerevisiae deletion strains, locus YBR229C, strain ROT2, stronger effect = lower value
[3] = S. cerevisiae deletion strains, locus YDL101C, strain DUN1, stronger effect = lower value
[4] = S. cerevisiae deletion strains, locus YDL134C, strain PPH21, stronger effect = lower value
[5] = S. cerevisiae deletion strains, locus YDR150W, strain NUM1, stronger effect = lower value
[6] = S. cerevisiae deletion strains, locus YEL061C, strain CIN8, stronger effect = lower value
[7] = S. cerevisiae deletion strains, locus YGR078C, strain PAC10, stronger effect = lower value
[8] = S. cerevisiae deletion strains, locus YHR030C, strain SLT2, stronger effect = lower value
[9] = S. cerevisiae deletion strains, locus YHR087W, strain rtc3, stronger effect = lower value
[10] = S. cerevisiae deletion strains, locus YJR043C, strain POL32, stronger effect = lower value
[11] = S. cerevisiae deletion strains, locus YJR075W, strain HOC1, stronger effect = lower value
[12] = S. cerevisiae deletion strains, locus YKL190W, strain CNB1, stronger effect = lower value
[13] = S. cerevisiae deletion strains, locus YLR039C, strain RIC1, stronger effect = lower value
[14] = S. cerevisiae deletion strains, locus YLR058C, strain SHM2 (second series), stronger effect = lower value
[15] = S. cerevisiae deletion strains, locus YLR085C, strain ARP6, stronger effect = lower value
[16] = S. cerevisiae deletion strains, locus YLR262C, strain YPT6, stronger effect = lower value
[17] = S. cerevisiae deletion strains, locus YML094W, strain GIM5, stronger effect = lower value
[18] = S. cerevisiae deletion strains, locus YMR219W, strain ESC1, stronger effect = lower value
[19] = S. cerevisiae deletion strains, locus YMR263W, strain SAP30, stronger effect = lower value
[20] = S. cerevisiae deletion strains, locus YMR307W, strain GAS1, stronger effect = lower value
[21] = S. cerevisiae deletion strains, locus YNL153C, strain GIM3, stronger effect = lower value
[22] = S. cerevisiae deletion strains, locus YNL298W, strain CLA4 (second series), stronger effect = lower value
[23] = S. cerevisiae deletion strains, locus YNL322C, strain KRE1, stronger effect = lower value
[24] = S. cerevisiae deletion strains, locus YNR030W, strain Alg12, stronger effect = lower value
[25] = S. cerevisiae deletion strains, locus YPL055C, strain LGE1, stronger effect = lower value
[26] = S. cerevisiae deletion strains, locus YPL241C, strain CIN2, stronger effect = lower value
[27] = S. cerevisiae deletion strains, locus YPR135W, strain CTF4, stronger effect = lower value

Measured: normalized growth

N/C(=N/O)c1csc(-c2ccc(F)cc2F)n1
inactive: [1] 0.96 | [2] 0.978 | [3] 1.02 | [4] 0.995 | [5] 0.968 | [6] 1.01 | [7] 0.989 | S. cerevisiae deletion strains, locus YGR229C, strain SMI1, stronger effect = lower value 0.995 | [8] 0.921 | [9] 0.98 | [10] 1 | [11] 1.02 | [12] 0.996 | [13] 0.933 | [14] 1.01 | [15] 1.14 | [16] 0.969 | [17] 0.933 | [18] 0.995 | [19] 0.997 | [20] 1.25 | [21] 0.986 | [22] 1.01 | [23] 1 | [24] 0.983 | [25] 0.943 | [26] 1 | [27] 0.844 | S. cerevisiae strains, strain wild type, stronger effect = lower value 0.991

Cc1ccc(/C(N)=N\O)cc1F
inactive: [1] 0.998 | [2] 1 | [3] 1.01 | [4] 0.988 | [5] 0.995 | [6] 1.01 | [7] 1.01 | [8] 1.03 | [9] 1 | S. cerevisiae deletion strains, locus YJL187C, strain SWE1, stronger effect = lower value 1.02 | [10] 1.01 | [11] 1.03 | [12] 0.988 | [13] 1.04 | [14] 1.02 | [16] 0.997 | [17] 1 | [18] 1 | [19] 1 | [20] 1.24 | S. cerevisiae deletion strains, locus YNL128W, strain TEP1, stronger effect = lower value 0.975 | [21] 1.02 | [22] 1.02 | [23] 1 | [24] 0.989 | S. cerevisiae deletion strains, locus YOL006C, strain TOP1, stronger effect = lower value 1.03 | [25] 1.03 | [26] 1.1 | [27] 1.07
active: [15] 1.32 [resistant]
